Among all 52,000 compounds or so, about 1,700 (3.3%) were called active. The entries come from a sample that favours actives as a whole. A number with no mark means an inactive call. Rule as the data show it: active = survival mostly below about 52% (no sharp cut-off); inactive = mostly above about 56%.

This test concerns Wild type. The test can be described thus: growth inhibition of S. aureus wild type versus tarO mutant, primary screen, teichoic acid synthesis inhibitors, RN4220, OD600 (AID 463173). Conditions: S. aureus RN4220 wild type/DeltatarO growth, OD600, 18 h, stronger effect = lower value, screened at 18.75 µg/mL (by protocol).
Take `CCOC(=O)c1c(Nc2ccc(F)cc2)nnc(-c2ccccc2)c1-c1ccccc1`: the survival was 1% (active). With `O=S(=O)(c1ccc(Br)cc1)N1CCn2cccc2C1c1ccc(Br)cc1` (configuration not stated), the survival is 65%.

Turning to `Cc1cc(C)c(NS(=O)(=O)c2ccc3c(c2)NC(=O)CCS3)c(C)c1`, the survival is 60%. As for `CCC(Sc1nnc(C)n2c1cc1occc12)C(=O)Nc1ccccc1OC` (configuration not stated), the survival is 90%. In the case of `CCCN(CCC)CC(O)Cn1cc(/C=C/C(=O)c2ccc(OCC)cc2)c2ccccc21` (configuration not stated), the survival was 23% (active).

With `COc1cc2nc(Nc3cccc(F)c3)nc(N)c2cc1OC`, the survival is 89%. The result for `Cc1cccc(N2CCN(S(=O)(=O)c3ccc(F)c(C(=O)Nc4cccc(Cl)c4C)c3)CC2C)c1` (configuration not stated) reads 100%. As to `O=C(Nc1ccccc1C(F)(F)F)C1CCN(c2nnc(-n3cccc3)s2)CC1`, the survival is 113%. Regarding `COc1ccc(CCNC(=O)CCCCn2c(=O)c3ccccc3n(Cc3ccc(Cl)cc3)c2=O)cc1OC`, the survival is 105%. Under `Cc1cccc(N2CCN(Cc3nnc(-c4ccc5c(c4)OCO5)o3)CC2)c1C` stands 83%; under `Cc1ccc(CNC(=O)CSc2c3c(nc4ccc(Cl)cc24)CCCC3)cc1`, 80%. For the compound `OC(c1ccccc1)c1nc2ccccc2n1Cc1c(F)cccc1Cl` (configuration not stated), the survival is 82%. With `CC(C)OCCCNC(=O)c1ccc(Cn2c(=O)c3cccn3c3cccnc32)cc1`, the survival was 111%. In the case of `O=C(Cc1ccc(F)cc1)NC1CC(=O)N(c2ccccc2)C1` (configuration not stated), the survival is 72%. As for `COc1cccc(OCc2nc3ccccc3n2C)c1`, the survival is 84%. With `CC1(c2ccc(Cl)cc2)CC(C)(C)N(C(=O)c2ccccc2)c2ccccc21` (configuration not stated), the survival was -11% (active). On to `CC1(C)CC(=O)c2cc(-c3nc(-c4ccc(Cl)cc4)cs3)c(=O)n(-c3ccc(Cl)cc3)c2C1`, for which the survival is 67%. For `O=C(C1CCN(S(=O)(=O)c2ccccc2)CC1)N1CCCCC1`, the survival was 96%.

Turning to `CCCCNc1nc(Oc2ccc(=O)n(C)n2)nc(N(C)C)n1`, the survival was 83%. For the compound `O=C(/C=C/c1ccccc1)N1CCN(CCN2C(=O)C3C4C=CC(C4)C3C2=O)CC1` (configuration not stated), the survival was 124%. Turning to `COc1cc(NS(=O)(=O)c2ccc(NC(=O)COc3ccc(Cl)cc3Cl)cc2)nc(OC)n1`, the survival was 93%.

`CN(Cc1ccccc1)c1nc(-c2ccc(F)cc2)cc(C(F)(F)F)n1`: the survival was 80%. For `CCc1ccc(NC(=O)C2CCCN(S(=O)(=O)c3ccc(F)cc3)C2)cc1` (configuration not stated), the survival was 75%. As for `O=C(Nc1c[nH]c2cc(Cl)ccc2c1=O)N1CCCCC1`, the survival is 85%. Take `CCOC(=O)c1scc(-c2ccc(C)cc2)c1S(=O)(=O)Nc1cc(Cl)ccc1OC`: the survival is -6% (active). With `Cc1ccc(C(CC(=O)NCC2(c3ccccc3)CCCC2)c2ccccc2)c(O)c1` (configuration not stated), the survival was 36%. `c1ccc(N2CCN(Cc3nnc(-c4ccc5c(c4)OCO5)o3)CC2)cc1`: the survival is 81%. Under `CCOC(=O)CSc1nc2sc3c(c2c(=O)n1-c1ccccc1)CCC(C(C)(C)C)C3` (configuration not stated) stands 70%; under `CCCC(=O)N(c1ccc2oc3c(c2c1)CCCC3)S(=O)(=O)c1ccc(CC)cc1`, 67%; under `COc1cc(NC(=O)Cn2cc(S(=O)(=O)c3ccccc3)c(=O)c3ccccc32)cc(OC)c1`, 78%. For the compound `Cc1nn(-c2nc(-c3ccc(F)cc3)cc(C(F)(F)F)n2)c(C)c1Br`, the survival was -2% (active). Take `Cc1cc(-n2c(C)nc3ccccc3c2=O)ccc1NC(=O)c1ccc(C)c([N+](=O)[O-])c1`: the survival is 10% (active). As to `Cc1cccc(NC(=O)CCn2nc(C)c3c(C)n(-c4ccccc4)nc3c2=O)c1C`, the survival is 65%.

In the case of `COC(=O)c1ccc2c(=O)n(CCCCCC(=O)N3CCN(c4cccc(C)c4C)CC3)c(=O)[nH]c2c1`, the survival was 97%. Take `COc1ccc2c(c1)-c1nc(NC(=O)c3ccccc3F)sc1CC2`: the survival is -1% (active). Regarding `CCOC(=O)CC(NC(=O)Cn1nnc(-c2ccc(C(F)(F)F)cc2)n1)c1ccc(C)cc1` (configuration not stated), the survival was 87%.

As for `COc1ccc(C(=O)N2c3ccccc3C(C)(c3ccc(Cl)cc3)CC2(C)C)cc1` (configuration not stated), the survival was 6% (active). With `Cc1cc(C)cc(N2CC(c3nc(-c4cccc(Cl)c4)no3)CC2=O)c1` (configuration not stated), the survival was 32%. `Cc1cccc(-n2ccnc2SCC(=O)Nc2ccc(F)cc2F)c1C`: the survival is 71%.

With `Cc1cccc(C)c1OCCCCn1c(C2CC(=O)N(c3ccc(F)cc3)C2)nc2ccccc21` (configuration not stated), the survival is 34%. On to `Cc1ccc(NC(=O)CCCn2nc(C)c3c(C)n(-c4ccccc4)nc3c2=O)c(Cl)c1`, for which the survival was 113%. Under `O=C(CSCc1cccc(F)c1)NCc1ccccc1` stands 85%. For the compound `CCOCCCN(Cc1ccco1)C(=O)c1cc2c(=O)[nH]c3ccc(C)cc3c2s1`, the survival was 127%.

Regarding `COc1ccc(-c2c3c(=O)n(C)c(=O)n(C)c3c3n2-c2ccccc2NC3c2ccc(O)cc2O)cc1` (configuration not stated), the survival was -8% (active). With `C#CC(C)(CC)NC(=O)Cn1nnc(-c2ccc(OCc3ccccc3C)cc2)n1` (configuration not stated), the survival is 143%. `O=C(CC12CC3CC(CC(C3)C1)C2)N1CCCOC1`: the survival was 114%. For `CCc1ccccc1NC(=O)CN1C(=O)COc2ccc(S(=O)(=O)Nc3ccccc3)cc21`, the survival was 64%. The result for `COc1ccc2[nH]cc(CCN=C(NC(=O)c3ccccc3C)Nc3nc(C)cc(C)n3)c2c1` reads 41%; that for `Cc1ccc(-c2nc(S(=O)(=O)c3ccc(C)cc3)c(N3CCCCC3)o2)cc1`, 0% (active); that for `Cc1ccc(OCCCn2c(CCNC(=O)C3CCCCC3)nc3ccccc32)c(C)c1`, 95%. Turning to `CCOC(=O)C1CCN(C(=O)c2cc3sc(C)cc3n2C)CC1`, the survival is 89%.

Turning to `Cc1c(Cl)cccc1NC(=O)CC(c1cccs1)N1Cc2ccccc2C1=O` (configuration not stated), the survival is 0% (active). On to `Cc1ccc(S(=O)(=O)c2nc(-c3ccco3)oc2SCC(C)C)cc1`, for which the survival was 39%. On to `Cc1ccccc1NS(=O)(=O)c1ccc2[nH]cc(C(=O)N3CCCC3)c(=O)c2c1`, for which the survival was 99%. The result for `CC(C)c1ccc(NC(=O)N2c3ccccc3Sc3ccccc32)cc1` reads 5% (active). The result for `O=C(NCCc1ccc(Cl)cc1)C1CCN(c2ncnc3c2nc2n3CCCCC2)CC1` reads 80%; that for `Cc1ccc(Cl)cc1NC(=O)C1CCN(c2nnc(C)c3c(C)n(-c4ccccc4)nc23)CC1`, 71%.

Values taken from PubChem BioAssay AID463173 (ICCB-Longwood Screening Facility, Harvard Medical School, 2010).
